A selection: hits, their analogues and other compounds. The true share with any hit is near 3.1%.
MEKK3 PB1 HTS – modulators of MEKK3-MEK5 PB1 binding, primary screen, biochemical, wildtype MEKK3, multiplex bead flow cytometry, Alexa488-MEK5. hit rate 1.4% among 290,000. Mitogen-activated protein kinase kinase kinase 3 (Homo sapiens), Q99759. binding response (% of control), % at 10 µM. bead-based flow cytometry, Alexa488-MEK5 binding to MEKK3; actives lie on both sides; 0 = blocked by unlabeled MEK5, 100 = vehicle;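 active = binding response more than 3 SD above or below the average of its plate-row segment, actives on both sides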;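 also: Alexa488 bead fluorescence after subtracting the streptavidin-only scavenger bead signal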
ATG4B inh – ATG4B protease inhibitors, primary screen, biochemical, fluorescence, uHTS | Cysteine protease ATG4B (Homo sapiens), Q9Y4P1 | ATG4B cleavage of LC3-PLA2, NBD-HPC fluorescence, 1 h | inhibition, % at 8.33 µM | hit rate 0.51% among 340,000; in the data active = inhibition above about 40%
MEKK2 mut-MEK5 – MEK5 binding signal on mutant MEKK2 PB1, primary screen, biochemical, multiplex bead flow cytometry, Alexa488-MEK5. Alexa488-MEK5 binding to MEKK2 mutant. percent response, % at 10 µM. hit rate 0.35% among 290,000; in the data active = percent response above about 24%, passing the limit was not always enough
PREPL inhibitor – PREPL enzyme inhibitors, primary screen, biochemical, fluorescence polarization; recombinant PREPL, fluorescence polarization activity-based probe; AID 2751, 2010; Prolyl endopeptidase-like (Homo sapiens), Q4J6C6; hit rate 0.68% among 320,000; inhibition, % at 5.96 µM; in the data active = inhibition above about 43%;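 also: 0% = enzyme with DMSO and 100% = wells lacking enzyme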
Target sequence (Q4J6C6 whole entry, looked up): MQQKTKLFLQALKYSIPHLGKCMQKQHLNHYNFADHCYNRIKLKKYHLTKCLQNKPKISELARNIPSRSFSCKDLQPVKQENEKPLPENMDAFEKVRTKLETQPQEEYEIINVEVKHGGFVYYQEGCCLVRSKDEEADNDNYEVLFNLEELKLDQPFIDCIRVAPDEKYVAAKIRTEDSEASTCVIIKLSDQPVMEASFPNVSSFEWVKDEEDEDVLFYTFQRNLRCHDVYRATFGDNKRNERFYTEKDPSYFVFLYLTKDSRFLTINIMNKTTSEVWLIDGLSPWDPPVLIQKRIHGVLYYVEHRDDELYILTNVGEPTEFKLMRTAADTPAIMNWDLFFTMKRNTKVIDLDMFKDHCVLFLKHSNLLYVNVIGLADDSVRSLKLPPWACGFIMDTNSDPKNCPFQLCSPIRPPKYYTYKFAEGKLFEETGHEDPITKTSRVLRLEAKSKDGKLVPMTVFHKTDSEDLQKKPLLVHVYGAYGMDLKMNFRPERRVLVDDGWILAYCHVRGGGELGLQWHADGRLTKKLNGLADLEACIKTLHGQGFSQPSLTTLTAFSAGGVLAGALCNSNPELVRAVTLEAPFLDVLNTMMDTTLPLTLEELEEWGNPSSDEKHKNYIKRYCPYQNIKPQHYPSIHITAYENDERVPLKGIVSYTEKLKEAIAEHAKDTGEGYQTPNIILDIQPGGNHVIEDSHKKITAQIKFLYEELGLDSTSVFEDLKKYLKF
UBC13 inh – UBC13 polyubiquitin chain formation inhibitors, primary screen, biochemical, TR-FRET, uHTS. hit rate 0.47% among 330,000. Ubiquitin-conjugating enzyme E2 N (Homo sapiens), P61088. inhibition, % at 20 µM; in the data active = inhibition above about 45%, passing the limit was not always enough
MEKK2wt PB1 HTS – modulators of MEK5 binding to wildtype MEKK2, primary screen, biochemical, multiplex bead flow cytometry, Alexa488-MEK5; Mitogen-activated protein kinase kinase kinase 2 (Homo sapiens), Q9Y2U5; Alexa488-MEK5 binding to MEKK2 WT; actives lie on both sides; binding response (% of control), % at 10 µM; hit rate 1.1% among 290,000; AID 1531, 2009; in the data active = binding response below about 67% or above about 130%
MEKK2wt confirm – modulators of MEK5 binding to wildtype MEKK2, confirmation, biochemical, single concentration, multiplex bead flow cytometry | shares compounds with MEKK3 PB1 HTS | Alexa488-MEK5 binding to MEKK2 WT; actives lie on both sides | binding response (% of control), % at 10 µM | hit rate 2.4% among 5,900 | AID 1892, 2009; in the data active = binding response below about 16% or above about 210%; inactive = in between
MEKK2mut confirm – mutant MEKK2 PB1-MEK5 binding signal retest – biochemical, single concentration, multiplex bead flow cytometry, confirmation | shares compounds with MEKK3 PB1 HTS | Alexa488-MEK5 binding to MEKK2 mutant | percent response, % at 10 µM | hit rate 2% among 5,900; in the data active = percent response mostly above about 71%, no sharp cut-off; inactive = mostly below about 38%;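 also: higher means compound restores mutant binding toward wildtype level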
MEKK3 confirm – MEKK3 wild-type PB1 binding to MEK5, inhibitors, confirmation, biochemical, bead multiplex flow cytometry, single concentration, wildtype; shares compounds with MEKK3 PB1 HTS; Alexa488-MEK5 binding to MEKK3; active compounds read low; binding response (% of control), % at 10 µM; hit rate 1.8% among 5,900; AID 1894, 2009;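 active = binding response below 72% of control, or above a set upper limit, though filed actives all read lower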;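 also: 100% = DMSO only wells and 0% = binding blocked by excess unlabeled MEK5; lower values mean stronger disruption of MEK5 binding to MEKK3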
* marks the source's active call; other numbers are inactive results; . = no result shown; [ ] = dose if it differs, or a comment.

SMILES	MEKK3 PB1 HTS	ATG4B inh	MEKK2 mut-MEK5	PREPL inhibitor	UBC13 inh	MEKK2wt PB1 HTS	MEKK2wt confirm	MEKK2mut confirm	MEKK3 confirm
Cc1noc(C)c1COC(=O)CCc1nc2ccccc2s1	130*	-4	8	2	6	127	100	1	98
C=CCNC(=S)NNc1nc2c(c(=O)[nH]1)C1(CCCC1)Cc1ccccc1-2	142*	-22	0	-13	3	108	102	-3	102
O=C(NCc1ccccc1)C(c1ccco1)N(C(=O)c1csnn1)c1ccccc1 (stereo unspecified)	99	-3	-5	-4	-4	97	.	.	.
Nc1nonc1-n1nnc(C(=O)N/N=C/c2cc(Cl)ccc2O)c1CN1CCCCCC1	.	.	.	4	-14	.	.	.	.
CCN1CCN(Cc2ccc(NC(=O)c3ccc(C)c(NC(=O)c4csc(-c5ccncc5)n4)c3)cc2C(F)(F)F)CC1	101	-8	9	3	24	141*	172	38	104
COC(=O)CCC(=O)OC1(C)C(=O)C=C2C=C(C3CC3)N(CCCCO)C=C2C1=O (stereo unspecified)	118	-8	2	7	-51	141*	87	-11	84
Nc1ncc(S(=O)(=O)c2ccc(Cl)cc2)c(N)n1	100	-2	0	7	14	107	.	.	.
O=C(Nc1nnc(-c2ccccc2F)s1)C1CCN(S(=O)(=O)c2ccc(Cl)cc2)CC1	96	-3	1	-9	-8	101	.	.	.
Cc1ccc(C(=O)CNc2ccc(Cl)cc2)cc1	1.0*[inhibitor]	1	-47	-7	3	1.0*[inhibitor]	100	-5	101
CC1(C)CC(=O)C2=C(C1)N1C(=C(C#N)C2c2ccc(Cl)cc2)N=C(N)c2ccccc21 (stereo unspecified)	1.0*[inhibitor]	0	-14	8	2	2.0*[inhibitor]	93	-3	101
CCOc1ccc(C(=O)CCC(=O)Nc2cccc(S(=O)(=O)N3CCCCC3)c2)cc1	.	-16	.	-3	7	.	.	.	.
COc1cc(/C=N/NC(=S)NC(C)C)ccc1OCC(=O)Nc1c(C)cc(C)cc1C	97	-13	-2	-10	-16	100	.	.	.
COc1ccc(CNC(=O)C(c2ccncc2)N(C(=O)Cc2cccs2)c2ccccc2)cc1 (stereo unspecified)	110	-12	0	.	.	103	.	.	.

Screening results: PubChem BioAssay, several laboratories
